# S2 tox = reduces viability in counter-screen for ATXN expression inhibitors. hit rate 0.49% among 400,000. AID 651635. Potency, µM (top dose mostly 56.7 µM), actives largely listed as cytotoxic. S2 cells (HEK-293 line with an ATXN2-luciferase reporter) viability, CellTiter-Fluor protease fluorescence, 24 h; note: nearly all actives have a fitted effect of over 40% in size
# ATXN2 expr inh = inhibitors of ATXN2 expression. HEK-293 ATXN2-luciferase reporter, luminescence, 24 h. Potency, µM (doses to about 57 µM), without a hit: top-dose activity change, negative = inhibition, usual class: inhibitors. hit rate 0.72% among 360,000; note: % is set by controls: 0 for no effect and ±100 for the full control effect; nearly all actives have a fitted effect of over 55% in size
#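 qHTS (up to 57 uM final) was run with 24 h compound exposure of reporter cells at 37 °C. Each well was multiplexed: SteadyGlo luminescence measured ATXN2-luciferase expression after a fluorogenic Gly-Phe-AFC viability readout (25 uM final).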
# HepG2 viability = counter-screen for TGF-b inhibitors: cytotoxicity in HepG2 cells; HepG2 CAGA-GFP viability, ATP luminescence, 18 h; Potency, µM (series often up to 46.1 µM), for inactives: at the highest dose activity change, negative = cytotoxicity, most hits filed as cytotoxic; hit rate 0.76% among 410,000; AID 588856
#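 CellTiter-Glo luminescence gave cytotoxicity after 18 hours at 37 degrees C. The cells were HepG2 CAGA-GFP in 1% FBS DMEM, stimulated with 500 pg/mL TGF-beta after compound addition. %Activity was normalised to no-cell wells (complete cell-killing) and DMSO (no toxicity), and curves were fitted and classified.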
# TGFb SMAD3 inh = TGF-b pathway inhibition; HepG2 CAGA-GFP TGF-b/SMAD3 reporter, GFP fluorescence, 18 h; TGF-beta stimulated, 500 pg/mL final; Potency, µM (doses to about 46.1 µM), inactives show at the highest dose activity, negative = inhibition, hits mostly inhibitors; AID 588855; hit rate 1.2% among 410,000; note: % is set by controls: 0 for no effect and ±100 for the full control effect; nearly all actives have a fitted effect of over 65% in size
#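 Per well, imaged GFP fluorescence of HEPG2 CAGA-GFP cells gives the signal; cells get compound, then TGF-beta (500 pg/mL final), 18 h at 37 degrees C; %Activity versus -TGF-beta and +DMSO controls.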
# Active calls of the source: *; i = inactive; ? = inconclusive; / = no result shown; ! = not confirmed by another sample. The list is not random: actives were taken first. Their share in the collection is about 2.3%. Calls come from the whole dose curve; as a rule, active = well fitted curve in the direction sought with a large enough effect; inconclusive = small, poorly fitted or top-dose-only effect, or another doubt; inactive = no such curve, though single readings can be large; an effect the other way counts as inactive or inconclusive. Potency is the fitted concentration of half-maximal effect.
SMILES,S2 tox,ATXN2 expr inh,HepG2 viability,TGFb SMAD3 inh
CC1(C(=O)Nc2cccc(OC(F)(F)F)c2)Cc2c(-c3cccc(C(F)(F)F)c3)ccnc2O1 (stereo not drawn),i,-8.9%,-22.9%,?
CCCC1=Nc2cc(C(=O)N3CCC(C(N)=O)CC3)ccc2Sc2ccccc21,i,-4.7%,-1.2%,18.6%
CCCCCc1cc(=O)oc2c(C(CCN(CC)CC)c3ccc(N(C)C)cc3)c(OC)cc(OC)c12 (stereo not drawn),25.1µM*,?,-108.6%,?
C=CCN1[C@@H](C(C)C)COCCS1(=O)=O,/,/,8.2%,5.5%
COc1ccc(SCC(CC(C)C)N2CCN(CCc3ccccc3)CCC2=O)cc1 (stereo not drawn),/,/,-0.5%,?
COc1ccccc1C(NC(=O)C1CCN(CCOc2ccc3ccccc3c2)CC1)c1ccccn1 (stereo not drawn),?,?,-82.4%,14.1µM*
COc1cccc(CNC(=O)COC(=O)c2ccc(S(C)(=O)=O)c([N+](=O)[O-])c2)c1,/,/,-22.4%,?
Cc1cccc2cc(/C=N/NC(=O)c3ccncc3)c(Cl)nc12,i,-1.6%,-7.9%,-7.3%
O=C1Nc2cc(C(=O)NCCN3CCCCCC3)ccc2S/C1=C/c1ccccc1F,?,/,8.91µM*,10µM*
CCN(CC)CCN1C(=O)c2cccc3cc(N)cc(c23)C1=O,?,?,-13.1%,?
CCOC(=O)Cc1ccc(NC(=O)c2ccccc2Br)cc1,i,/,0.8%,-7.2%
CCN(CC)S(=O)(=O)c1ccc(NC(=O)CSc2cccc[n+]2[O-])cc1,i,3.5%,10µM*,12.8%
C[C@H](NC(=O)c1nc[nH]c1C(=O)N[C@@H](Cc1ccccc1)C(=O)OC(C)(C)C)C(=O)OC(C)(C)C,/,?,15.8µM*,?
COC(=O)c1ccccc1NC(=O)c1cnn2c1NC(=C1CC1)C=C2C(F)F,/,/,3.4%,24.1%
C[N+](C)(CCCCCC[N+](C)(C)C1c2ccccc2-c2ccccc21)C1c2ccccc2-c2ccccc21,i,/,/,/
CC(C)(C)CC(C)(C)c1ccc(O)c(Cc2ccc(Cl)cc2Cl)c1,28.2µM*,22.4µM*!,-40.8%,?
NC(=O)NO,i,7.69µM*!,-1.8%,-6.6%
O=S(=O)(NCC(c1ccco1)S(=O)(=O)c1cccs1)c1ccc(F)c(C(F)(F)F)c1 (stereo not drawn),/,/,-40.9%,4.47µM*
COc1ccc(OC)c(NC(=O)Cn2cc(C=O)c3ccccc32)c1,i,-7.4%,-29.8%,10µM*
Nc1c(C(=O)NCc2ccc3c(c2)OCO3)c2nc3ccccc3nc2n1CCCN1CCOCC1,i,?,11.2µM*,?
CC(C)(C)n1nc(Cc2cccc3ccccc23)c2c(N)ncnc21,?,-1.0%,-18.7%,14.1µM*
Cc1cc([N+](C)(C)C)cc(C)c1/C=C/c1ccnc2ccccc12,/,/,-15.4%,-12.5%
Cc1c(C(=O)NCC2COCCO2)cnn1-c1nccc(-c2cccs2)n1 (stereo not drawn),i,/,/,/
CCCCC(CC)CN=C(N)NC(N)=NCCCCCCN=C(N)NC(N)=NCC(CC)CCCC (stereo not drawn),12.6µM*,10µM*,11.2µM*,?
Cc1nn(Cc2ccc(F)cc2)c(C)c1NC(=O)c1cc(-c2ccc3c(c2)OCO3)on1,i,-15.0%,-13.3%,17.6%
SMILES,S2 tox,ATXN2 expr inh,HepG2 viability,TGFb SMAD3 inh
C[N+](C)(C)CC(O)CC(=O)[O-] (stereo not drawn),i,14.0%,/,/
CCCCCCCCN1[C@@H](CC(=O)O)c2ccc(/C=C/C(=O)O)cc2S1(=O)=O,/,/,12.4%,8.2%
CCCc1nc2ccccc2c(=O)n1/N=C/c1ccccc1O,i,14.3%,-36.1%,2.82µM*
CC(C)(C)OC(=O)N1CCC(c2c(C(=O)NC3CCCCC3)cnn2-c2cccc(Cl)c2)CC1,/,/,4.0%,17.8µM*
COc1ccc(-c2nc3ccc(C)cn3c2NCc2ccccc2)cc1SC1CCCCC1,15.8µM*,-9.1%,-81.4%,20µM*
Cc1cnc2c3c(cc(Cl)c2c1)-c1ccccc1S(=O)(=O)N3,/,/,-84.8%,3.98µM*
COC(=O)[C@@]1(Cc2ccc(F)cc2)[C@H]2c3cc(C(=O)N(C)C)n(CCF)c3C[C@H]2CN1C(=O)c1ccccc1,i,-12.2%,/,/
COc1ccc(-n2nc3c(N4CCCC(C(=O)NCc5ccccc5C)C4)nnc(C)c3c2C)cc1 (stereo not drawn),/,/,-73.7%,5.01µM*
CCc1ccc(NC(=O)c2cc(S(=O)(=O)NC3CCCC3)ccc2F)cc1,/,/,-70.3%,?
COC1CCC(C(=O)c2ccc3nc4c(cc3c2)CCCO4)CC1 (stereo not drawn),/,30.6µM*,/,/
Cn1ncc2c(N3CCN(c4ccc(Cl)c(Cl)c4)CC3)ncnc21,i,0.947µM*,-7.3%,?
CCN1C/C(=C\c2cccc([N+](=O)[O-])c2)C(=O)/C(=C/c2cccc([N+](=O)[O-])c2)C1,4.47µM*,3.55µM*,-50.7%,?
O=S1(=O)C=C(Sc2nnc(-c3ccccc3)o2)c2ccccc21,/,10µM*,14.1µM*,10µM*
COc1cccc(C(C)(O)c2nc(/C=C/c3ccccc3)cs2)c1 (stereo not drawn),i,-2.2%,-24.2%,14.1µM*
COC(=O)c1cccc(NC2CC(=O)N(c3ccc(OC)c(OC)c3)C2=O)c1 (stereo not drawn),i,2.6%,5.01µM*,-9.0%
O=C(Cn1sc2ccccc2c1=O)Nc1ccccc1,/,35.5µM*,-94.2%,17.8µM*
COc1cccc(C(C)(O)c2nc(-c3csc4ccccc34)cs2)c1 (stereo not drawn),i,6.4%,-48.6%,17.8µM*

# Assay outcomes deposited in PubChem by National Center for Advancing Translational Sciences (NCATS).
